The full list was thinned out, with hits kept by preference.
Methyltransferases = Primary Screen for Target Class Profiling of Small Molecule Inhibitors of Methyltransferases; 3.9% of 25,000 active; purified enzyme, MTase-Glo SAH luminescence; active compounds read low; calls only at 40 µM; call rule not given here
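Each enzyme was reacted with SAM and its substrate, with compounds tested once at 40 uM; SAH formed was read by MTase-Glo luminescence.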
Calls only; i = inactive; + = active, no number; ! = not confirmed by another sample.

SMILES	Methyltransferases
O=C(O)Cc1cn([C@@H]2OC[C@@H](O[C@@H]3O[C@H](CO)[C@@H](O)[C@H](O)[C@H]3O)[C@H](O)[C@H]2O[C@@H]2O[C@H](CO)[C@@H](O)[C@H](O)[C@H]2O)c2ccccc12	i
CN1CCc2cc(Cl)c(O)cc2[C@@H](c2ccccc2)C1	i
C/C(=C\CCC(C)(C)O)CCO[C@@H]1O[C@H](CO[C@@H]2O[C@@H](C)[C@H](O)[C@@H](O)[C@H]2O)[C@@H](O)[C@H](O)[C@H]1O	i
O=C(O)[C@H]1C[C@@H](C(=O)NCc2cccnc2)CN(Cc2ccccn2)C1	i
C=C1CCC2(OC1)OC1CC3C4CC=C5CC(O)CC(O[C@@H]6OC[C@@H](O)[C@H](O)[C@H]6O)C5(C)C4CCC3(C)C1(O)C2C (stereo partly drawn)	i
O=C(O)/C=C/c1ccc(O)c(O)c1	i
COc1ccc(CNC(=O)C2(C)Cn3cnc(C(=O)NCc4ccccc4)c3C(=O)N2C2CC2)cc1 (stereo not drawn)	i
Cc1c[nH]c2nccc(Oc3c(F)cc(Nc4cc(Cl)nc(N)n4)cc3F)c12	+
COc1ccc(CC(=O)NC2CCN(c3nnc4cccc(C)n34)CC2)cc1	i
COc1ccc(-c2ccn(CC[C@](C)(C(=O)NO)S(C)(=O)=O)c(=O)c2)c(F)c1	i
O=C(O)c1cc(O)c2cccc(O)c2c1O[C@@H]1O[C@H](CO)[C@@H](O)[C@H](O)[C@H]1O	+
CCCn1c(=O)c2ccc(Cl)cc2n2c(SCc3ccccc3F)nnc12	i
Cc1ccccc1CNC(=O)CCn1ccc2cc(S(=O)(=O)N3CCCCC3)ccc21	i
COc1cc(/C=N\NC(=O)c2ccc3c(c2)OCO3)ccc1OCc1ccccc1	+
CC1(C(=O)NCc2ccccc2)Cn2nc(-c3ccccc3)cc2C(=O)N1CCC1=CCCCC1 (stereo not drawn)	i
CNCC(=O)N1CCC(Cc2cccc(C(N)=O)c2)C1 (stereo not drawn)	i
COc1cccc(N2CCN(C(=O)CCC[C@@H]3[C@H]4CCCN5CCC[C@@H](CN3C)[C@@H]45)CC2)c1	i
Cc1c(Cl)cccc1NC(=O)Cn1c(=O)c2ccccc2n2nncc12	i
CCOC(=O)c1cc2n(n1)CC(C)(C(=O)NCCC(C)C)N(c1ccccc1OC)C2=O (stereo not drawn)	i
N#CC1CCN(C(=O)c2nc(-c3ccc(Cl)cc3Cl)c3ccccn23)CC1	i
CCOC(=O)c1cc2n(n1)CC(C)(C(=O)NC1CCCCCC1)N(c1cccc(Cl)c1C)C2=O (stereo not drawn)	i
O=C1COc2ccc(N3CCOCC3)nc2CN1Cc1ccc(F)cc1	i
C=CCc1ccc(O[C@@H]2O[C@H](CO[C@@H]3O[C@@H](C)[C@H](O)[C@@H](O)[C@H]3O)[C@@H](O)[C@H](O)[C@H]2O)cc1	i
COc1cc2ncnc(Nc3ccc(F)c(Cl)c3)c2cc1NC(=O)/C=C/CN1CCCCC1	+
COc1cccc(OCCCN)c1-c1cc(Nc2cnc(C#N)cn2)n[nH]1	i
SMILES	Methyltransferases
CC(C)CCNC(=O)Cn1ccc2cc(S(=O)(=O)N3CCCCC3)ccc21	i
Cc1cc2c(cc3n2CC(C)(C(=O)NC2CCCCCCC2)N(CCN2CCOCC2)C3=O)o1 (stereo not drawn)	i
C=C1C(=O)OC2CC(C)=C(C(C)CCCO[C@@H]3O[C@H](CO)[C@@H](O)[C@H](O)[C@H]3O)C(O)C12 (stereo partly drawn)	i
CO[C@H]1[C@@H](O)[C@H](O[C@H]2CC[C@@]3(C)C(CCC4C3CC[C@]35COC6(COC(=O)C6)C3CCC45O)C2)O[C@@H](C)[C@@H]1OC1OC(CO)C(OC2OC(CO)C(O)C(O)C2O)C(O)C1O (stereo partly drawn)	i
Cc1ccc(C(=O)O)c2c1N[C@H](c1cccc(Cl)c1)C1CC=CC21 (stereo partly drawn)	+
O=C(Nc1nn(Cc2ccccc2)c2cccc(N3CCOCC3)c12)C1CCC1	i
C=CCn1c(=O)c2ccc(C(=O)NC(C)CC)cc2n2c(=O)n(CC(=O)NC3CCCC3)nc12 (stereo not drawn)	i
CCCn1c(=O)c2ccc(Cl)cc2n2c(=O)n(CC(=O)Nc3ccc(C)c(C)c3)nc12	i
Cc1ccc(NC(=O)N2CCC(n3c(C)cnc3-c3cccnc3)C2)cc1C (stereo not drawn)	i
CC1c2cccn2CCN1C(=O)Nc1ccccc1Br (stereo not drawn)	i
O=C(c1ccc(Nc2nccc(-c3cc4ccccc4s3)n2)cc1)N1CCC(N2CCCC2)CC1	+
OC[C@H]1O[C@@H](OCCc2ccccc2)[C@H](O[C@@H]2OC[C@@H](O)[C@H](O)[C@H]2O)[C@@H](O)[C@@H]1O	+
CC1(C(=O)NC2CCCCC2)Cn2c(c(-n3cccc3)c3ccccc32)C(=O)N1Cc1cccnc1 (stereo not drawn)	i
COc1ccc(OC)c(CCN2C(=O)c3cc4sccc4n3CC2(C)C(=O)NC2CCCCC2)c1 (stereo not drawn)	i
NS(=O)(=O)c1cccc2c1c([N+](=O)[O-])cc1nc(O)c(O)nc12	+
CCC(C)NC(=O)c1ccc2c(=O)n(C)c3nnc(SCc4c(F)cccc4Cl)n3c2c1 (stereo not drawn)	i
CN1CCc2cc3c(cc2C(=O)Cc2cc4c(cc2C1)OCO4)OCO3	i
C[C@@H]1CN(c2ccc(C(=O)N3CCC(N4CCOCC4)CC3)cn2)C[C@H](C)O1	i
CN(Cc1ccc(-c2ccccc2)cc1)CC1CCCCC1	i
O=C(NC1CCCC1)c1ccc(OC2CCN(CCCC(F)(F)F)CC2)c(Cl)c1	i
COc1ccc(NC(=O)Cn2c(=O)oc3cc(S(=O)(=O)N4CC(C)CC(C)C4)ccc32)cc1 (stereo not drawn)	i
CCCn1c(=O)c2ccc(C(=O)NC3CCCC3)cc2n2c(SCC(=O)NC(C)C)nnc12	i
COCCn1ncc(N2CCC(C(=O)NCCCN3CCC(N4CCCCC4)CC3)C2)cc1=O (stereo not drawn)	i
CCCn1c(=O)c2ccccc2n2c(=O)n(CC(=O)Nc3ccc(CC)cc3)nc12	i
O=C(c1ccccc1)N1CCC(Oc2cccc(F)c2)(C(=O)O)CC1	i
SMILES	Methyltransferases
CC(Cc1cc2c(c(C(N)=O)c1)N(CCCO)CC2)NCCOc1ccccc1OCC(F)(F)F (stereo not drawn)	i
CC(C)Oc1ccc(CNC(=O)c2cc3n(n2)CC(C)(C(=O)NCc2ccc(F)cc2)N(C)C3=O)cc1 (stereo not drawn)	i
Cc1cc(C)cc(N2C(=O)c3cc(-c4ccco4)nn3CC2(C)C(=O)NC2CCCCC2)c1 (stereo not drawn)	i
COc1ccc(C)cc1NC(=O)CCC[C@@H]1[C@H]2CCCN3CCC[C@@H](CN1C)[C@@H]23	i
CNC(=O)c1cc(C2CC2)nc2c1c(C1CCN(C(=O)Cc3ccc(OC)cc3)CC1)nn2C	i
CN1C(=O)c2cc(C(=O)NCCCc3ccccc3)nn2CC1(C)C(=O)NCc1ccccc1 (stereo not drawn)	i
COc1ccccc1NC(=O)N1CCN2C(=O)NC[C@H]2C1	i
CC1(C(=O)NC2CCCCC2)Cn2c(cc3occc32)C(=O)N1CCc1ccc(Cl)cc1 (stereo not drawn)	i
O=C(O[C@H]1[C@H](Oc2ccc(O)cc2CO)O[C@H](CO)[C@@H](O)[C@@H]1O)c1ccccc1	i
Cc1nc(CCNC(=O)c2cnc(-c3cccnc3)nc2)cc(=O)[nH]1	i
O=C(Nc1ncc([N+](=O)[O-])s1)c1ccccc1O	i
COc1cccc(C(=O)NC2CCN(c3cc(-c4cccs4)[nH]n3)CC2)c1OC	i
CC(C)Oc1ccc(CN2C(=O)c3nc4ccccc4n3CC2(C)C(=O)NC2CCCCCC2)cc1 (stereo not drawn)	i
CC(C)(C)c1cc(/C=C(\C#N)C(N)=S)cc(C(C)(C)C)c1O	+
Fc1cccc(-c2nnn3c2nc(NCCc2ccccc2)c2ccccc23)c1	+

Bioassay records as filed in PubChem.
